Results published in PubChem BioAssay.
Active and inactive are the calls of the source. Unless noted, the rule behind the calls is not given here.

Experiments:
[1] = system: XIP peptide (Xip251-270) binding; experiment: small-molecule binders of XIP peptide, primary screen, biochemical, small-molecule microarray, fluorescence 635/667 nm, 0.1 µg/mL protein (AID 1182); details: fluorescent protein binding, 635 nm, higher = more signal, called active from +8 up or from −8 down
XIP peptide (Xip251-270) = experiment: small-molecule binders of XIP peptide, primary screen, biochemical, small-molecule microarray, fluorescence 635/667 nm, 0.5 µg/mL protein (AID 1183); details: small-molecule microarray binding, fluorescence 635 nm; higher = more signal
[2] = Plasmodium falciparum growth inhibition, primary screen, strain 3D7, DAPI fluorescence, 100 nL (AID 1184);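 note: parasites grown inside human red blood cells in medium with human serum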; details: P. falciparum 3D7 growth, 3 d, higher = more signal
[3] = target: Homeobox protein Hox-A13 (Mus musculus) (UniProt Q62424); experiment: inhibitors of HoxA13-DNA binding, primary screen, biochemical, fluorescence polarization, labeled oligonucleotide (AID 1185); details: 15 min, higher = more signal, called active from +8 up or from −8 down
[4] = inhibitors of hydroxyurea-induced Chk1 phosphorylation, primary screen, imaging, HeLa, phospho-Chk1 antibody, percent positive cells (AID 1186); details: hydroxyurea-induced phospho-Chk1 immunofluorescence imaging, higher = more signal
[5] = inhibitors of hydroxyurea-induced Chk1 phosphorylation, primary screen, imaging, HeLa, phospho-Chk1 nuclear intensity (AID 1187); details: hydroxyurea-induced phospho-Chk1 immunofluorescence imaging, higher = more signal

Chain of Homeobox protein Hox-A13 (Mus musculus) (Q62424 whole entry, looked up): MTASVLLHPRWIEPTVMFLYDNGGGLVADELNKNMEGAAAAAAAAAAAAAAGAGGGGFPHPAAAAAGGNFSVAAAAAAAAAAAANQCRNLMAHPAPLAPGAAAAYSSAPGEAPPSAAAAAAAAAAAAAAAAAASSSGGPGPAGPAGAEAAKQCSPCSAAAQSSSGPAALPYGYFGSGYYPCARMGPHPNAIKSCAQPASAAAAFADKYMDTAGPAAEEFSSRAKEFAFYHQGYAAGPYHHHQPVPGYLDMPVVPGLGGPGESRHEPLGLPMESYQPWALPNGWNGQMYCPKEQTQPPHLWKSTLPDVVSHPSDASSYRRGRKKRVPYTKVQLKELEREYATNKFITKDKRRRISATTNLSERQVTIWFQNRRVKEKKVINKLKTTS

| Compound | composite z-score [1] | composite z-score (XIP peptide (Xip251-270)) | z-score [2] | z-score [3] | z-score [4] | z-score [5] |
| --- | --- | --- | --- | --- | --- | --- |
| COc1ccc([Si](C)(C)[C@@H]2[C@@H](CCO)O[C@]3(C(=O)N(Cc4ccc(NC(C)=O)cc4)c4ccccc43)[C@H]2C)cc1 | 0.935 (inactive) | 0.811 | -2.92 | -5.34 (inactive) | -0.861 (inactive) | -0.16 (inactive) |
| C=C(/C(=C/C[C@@H](OC(=O)c1ccncc1)c1ccc(OCCO)cc1)c1cnc2ccccc2c1)C(C)C | -0.214 (inactive) | 0.565 | -2.84 | -5.46 (inactive) | -0.452 (inactive) | -0.051 (inactive) |
| CCOC(=O)C1=CCC(c2cc3ccccc3[nH]2)NC1 (stereo unspecified) | -0.0143 (inactive) | -0.753 | -0.501 | -1.51 (inactive) | 0.437 (inactive) | -0.151 (inactive) |
| Cc1ccc(F)cc1S(=O)(=O)N[C@@H]1CCN(Cc2ccc(CC(C)C)cc2)C1 | -0.112 (inactive) | -0.583 | -1.66 | -4.52 (inactive) | -0.496 (inactive) | -0.724 (inactive) |
| COC(=O)C1(C)C=C2C(=C(c3ccccc3)C(=O)C2C)CN1 (stereo unspecified) | -0.21 (inactive) | 0.923 | -0.0619 | -7.29 (inactive) | 0.74 (inactive) | 0.84 (inactive) |
| CN1C(=O)C2C=CC(C(O)c3ccc(I)cc3)N(NC(=O)OC(C)(C)C)C2C1=O (stereo unspecified) | 0.0031 (inactive) | 0.575 | -0.711 | -2.75 (inactive) | 0.256 (inactive) | 0.078 (inactive) |
| CCN(CC)c1ccc(N2CC=CC34O[C@@H]5/C=C\CCC(C)OC(=O)C5[C@H]3C(=O)N(CCCO)[C@@H]4C2=O)cc1 (stereo partly specified) | 0.217 (inactive) | 0.974 | -0.0779 | -6.38 (inactive) | 0.0745 (inactive) | -0.0024 (inactive) |
| C=C(CCCC)C(=O)CC[C@@H](OC(C)=O)c1cccc(OCCO)c1 | -0.0399 (inactive) | 0.0194 | -1.47 | -3.72 (inactive) | 0.163 (inactive) | 0.0394 (inactive) |
| C[N+](C)(C)CCCCCCNC(=O)[C@@H]1C[C@@H]2C(=O)N3CCC[C@H]3C(=O)N2[C@@H]1c1cccc(OCCO)c1 | -0.113 (inactive) | 0.697 | -0.204 | -4.95 (inactive) | -0.173 (inactive) | -0.0252 (inactive) |
| COCCOC(=O)N1C(=O)[C@@]2(c3cc(C#CC4(O)CCCCCC4)ccc31)[C@H](C(=O)N1CCN(c3ncccn3)CC1)[C@H]1C(=O)O[C@H](c3ccccc3)[C@H](c3ccccc3)N1[C@@H]2c1ccc(OCCO)cc1 | -0.128 (inactive) | 0.835 | -2.34 | 0.821 (inactive) | 0.124 (inactive) | 0.204 (inactive) |
| CN(C)CCCNC(=O)[C@@H]1c2ccccc2C(=O)N(Cc2ccccc2)[C@H]1c1ccc(CO)cc1 | 0.0257 (inactive) | -0.32 | 0.0535 | 0.86 (inactive) | 0.242 (inactive) | 0.372 (inactive) |
| COCCOC(=O)N1C(=O)[C@@]2(c3cc(C#CCNC(N)=O)ccc31)[C@H](c1ccc(O)cc1)N1[C@H](c3ccccc3)[C@H](c3ccccc3)OC(=O)[C@H]1[C@@H]2C(=O)N1CCCCCCC1 | 0.348 (inactive) | 0.561 | -0.0743 | -0.578 (inactive) | 0.149 (inactive) | 0.452 (inactive) |
| COCCCNC(=O)[C@@]1(Sc2ccc(C)cc2)CC(=O)N(Cc2ccccc2)[C@@H]1c1ccc(CO)cc1I | -0.453 (inactive) | 0.423 | -0.0893 | -2.08 (inactive) | 0.442 (inactive) | 1.03 (inactive) |
| CCc1cccc(NC(=O)O[C@H]2[C@H](OC(=O)Nc3ccc4c(c3)OCO4)[C@@H](OC(=O)Nc3ccc4c(c3)OCO4)[C@@H](OC)O[C@@H]2CO)c1 | 0.0979 (inactive) | -0.0177 | -2.23 | -6.22 (inactive) | -0.313 (inactive) | 0.165 (inactive) |
| COC(=O)c1c(CC[C@@H](CO)NC(=O)N[C@H](Cc2ccccc2)Cn2cc(-c3ccccc3N)nn2)oc(C(C)=O)c1C(=O)OC | 0.0074 (inactive) | 0.0678 | -1.29 | -5.26 (inactive) | -0.125 (inactive) | 0.189 (inactive) |
| CCCC=C(CCC)[C@@H](NC(=O)c1ccc(-c2ccccc2)cc1)c1ccc(C(=O)OC)cc1 | -0.144 (inactive) | 0.0922 | 0.208 | -0.539 (inactive) | 0.125 (inactive) | -0.115 (inactive) |
| CCCCC(=C=CC[C@H](O)c1ccccc1OCCO)C[C@H](O)COCc1ccccc1 | 1.03 (inactive) | -0.765 | -1.21 | -4.61 (inactive) | -0.15 (inactive) | 0.18 (inactive) |
| O=C1NC(=O)C2C1C=CC(C(O)Cc1ccccc1)N2Nc1ccccn1 (stereo unspecified) | -0.0757 (inactive) | 0.804 | 0.396 | -3.75 (inactive) | -0.349 (inactive) | -0.306 (inactive) |

| Compound | composite z-score [1] | composite z-score (XIP peptide (Xip251-270)) | z-score [2] | z-score [3] | z-score [4] | z-score [5] |
| --- | --- | --- | --- | --- | --- | --- |
| COCC1=C2[C@@H](CCc3ccccc3)OB(O)C[C@@H]2n2c(=O)n(-c3ccccc3)c(=O)n2C1 | -0.0712 (inactive) | 0.835 | 1.25 | -4.79 (inactive) | 0.0264 (inactive) | -0.295 (inactive) |
| COCCOC(=O)N1C(=O)[C@@]2(c3cc(C#CCNC(N)=O)ccc31)[C@H](c1ccccc1OCCO)N1[C@H](c3ccccc3)[C@H](c3ccccc3)OC(=O)[C@H]1[C@@H]2C(=O)N1CCN(c2ncccn2)CC1 | 0.521 (inactive) | 0.787 | -2.09 | -0.789 (inactive) | -0.44 (inactive) | -0.438 (inactive) |
| NC(=O)NCC#Cc1ccc2c(c1)[C@]1(C(=O)N2)[C@H](c2ccc(O)cc2)N2[C@H](c3ccccc3)[C@H](c3ccccc3)OC(=O)[C@H]2[C@@H]1C(=O)N1CCCCCCC1 | 0.145 (inactive) | 0.469 | 0.308 | 1.52 (inactive) | -0.374 (inactive) | -0.693 (inactive) |
| CC1CC/C=C\[C@H]2OC34C=CCN(Cn5nnc6ccccc65)C(=O)[C@H]3N(CCO)C(=O)[C@@H]4C2C(=O)O1 (stereo partly specified) | 0.711 (inactive) | 0.855 | -0.611 | -5.38 (inactive) | -0.384 (inactive) | -0.173 (inactive) |
| C#C[C@@H]1Oc2ccccc2S(=O)(=O)N2CCC[C@H]12 | -0.037 (inactive) | -0.149 | -0.0728 | -0.61 (inactive) | 0.723 (inactive) | 0.595 (inactive) |
| [N-]=[N+]=Nc1ccccc1C[C@@]1(C(N)=O)N=C(c2ccc(OCCCO)cc2)O[C@@H]1c1ccccc1 | 0.353 (inactive) | -0.649 | -2.14 | -4.43 (inactive) | -0.332 (inactive) | -0.449 (inactive) |
| COC(=O)[C@@]1(Cc2ccc(OC)cc2)[C@H]2c3cc(C(=O)N4CCCC4)n(Cc4cc(F)c(F)c(F)c4)c3C[C@H]2CN1C(=O)c1ccccc1 | 0.902 (inactive) | 0.604 | -1.56 | -2.27 (inactive) | -0.345 (inactive) | -0.868 (inactive) |
| CC(C)NC(=O)[C@@H]1c2ccccc2C(=O)N(CC23CC4CC(CC(C4)C2)C3)[C@H]1c1ccc(CO)cc1 | 0.166 (inactive) | 0.661 | -1.84 | -4.68 (inactive) | -0.111 (inactive) | -0.0146 (inactive) |
| COCCCNC(=O)[C@@]1(C)c2ccccc2C(=O)N(Cc2ccc(OC(F)(F)F)cc2)[C@H]1c1ccc(CO)cc1 | 0.111 (inactive) | 0.187 | -0.313 | -2.89 (inactive) | -0.143 (inactive) | -0.339 (inactive) |
| C=CC[C@]1(C(=O)NCc2ccccc2)N=C(c2ccc(OCCCO)cc2)O[C@H]1c1ccccc1 | 1.55 (inactive) | 0.776 | -2.05 | -6.34 (inactive) | 0.0635 (inactive) | 0.896 (inactive) |
| [N-]=[N+]=NCc1ccccc1[C@@H]1OC(c2ccc(OCCCO)cc2)=N[C@]1(Cc1ccccc1)C(=O)N1CCOCC1 | 0.713 (inactive) | 0.841 | -2.33 | -4.99 (inactive) | -0.449 (inactive) | -1.03 (inactive) |
| CCCNC(=O)[C@@H]1c2ccccc2C(=O)N(Cc2ccccc2Cl)[C@H]1c1ccc(CO)cc1 | -0.101 (inactive) | 0.799 | -0.994 | -2.59 (inactive) | -0.258 (inactive) | -0.142 (inactive) |
| O=C1C2C=CC(C(O)c3ccc([N+](=O)[O-])cc3)N(Nc3ccc([N+](=O)[O-])cc3)C2C(=O)N1c1ccccc1 (stereo unspecified) | 1.39 (inactive) | 0.813 | -0.498 | -4.02 (inactive) | 0.822 (inactive) | -0.512 (inactive) |
| CCCC[C@H]1OB(O)C[C@H]2C1=C(C)C[C@H]1C(=O)N(C)C(=O)[C@H]12 | 0.756 (inactive) | 0.608 | 2.46 | -9.92 (active) | 0.327 (inactive) | 0.547 (inactive) |
| CC(C)[Si]1(C(C)C)O[C@@H](c2ccccc2)c2cc(C3CC3)nc(-c3ccccc3)c21 | -0.431 (inactive) | 0.555 | 0.0193 | -1.21 (inactive) | -0.652 (inactive) | -0.694 (inactive) |
| COC(=O)[C@H]1COC(c2ccc(OCCCO)cc2)=N1 | 0.239 (inactive) | 0.871 | -0.264 | -3.56 (inactive) | 0.101 (inactive) | -0.388 (inactive) |
| CC1CC/C=C\[C@H]2OC34C=CCN(C(C)C)C(=O)[C@H]3N(CCCO)C(=O)[C@@H]4C2C(=O)O1 (stereo partly specified) | 0.94 (inactive) | -0.835 | -0.0943 | -2.96 (inactive) | -0.471 (inactive) | -0.415 (inactive) |
| C=CCC(OC(C)=O)[C@@H]1[C@@H](N(Cc2cc3ccccc3o2)C(=O)Cc2ccc(F)cc2)c2cc(OCCCO)ccc2N1C(=O)Cc1ccc(OC)cc1 (stereo partly specified) | -0.386 (inactive) | -0.0246 | 0.163 | -2.68 (inactive) | 0.784 (inactive) | 0.0687 (inactive) |
